Reference: PubChem BioAssay AID1220 (Sanford-Burnham Center for Chemical Genomics, 2008)
The whole screen tested about 190,000 compounds, of which about 1,300 (0.68%) were called active. Cut-off read from the data, not from the text of the source: active = inhibition above about 50%; inactive = the rest. The full list was thinned out, with actives kept by preference.

Molecular target: Mannose-6-phosphate isomerase (Homo sapiens) (UniProt P34949)
Assay: human PMI inhibitors, high substrate, primary screen, biochemical, fluorescence intensity, high mannose 6-phosphate (AID 1220)
Settings: recombinant PMI enzyme, coupled fluorescence intensity; at 20 µM; hits give high values

Chain of Mannose-6-phosphate isomerase (Homo sapiens) (P34949 whole entry, looked up): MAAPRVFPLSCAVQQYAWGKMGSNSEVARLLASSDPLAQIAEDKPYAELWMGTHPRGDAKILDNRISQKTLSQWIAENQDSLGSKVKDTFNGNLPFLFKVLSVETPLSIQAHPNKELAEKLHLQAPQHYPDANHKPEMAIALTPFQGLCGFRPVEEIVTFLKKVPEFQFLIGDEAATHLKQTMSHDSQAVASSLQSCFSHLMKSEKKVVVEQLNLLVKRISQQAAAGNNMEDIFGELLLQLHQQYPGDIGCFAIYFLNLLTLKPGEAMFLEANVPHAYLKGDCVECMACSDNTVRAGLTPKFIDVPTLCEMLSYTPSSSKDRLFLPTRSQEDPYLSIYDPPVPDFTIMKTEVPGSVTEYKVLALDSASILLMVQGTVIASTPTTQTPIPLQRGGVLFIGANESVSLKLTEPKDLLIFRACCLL

inhibition, inactive:
COc1ccc(C2CC(c3ccc(OC)cc3)n3nc(NC(=O)c4ccco4)nc3N2)cc1 (stereo not given) 3.4%
COc1cccc2c1OCC(C(=O)OCc1cccnc1)=C2 3.9%
COCc1cc(C)nc(N/N=C/c2ccc(-c3cc(C(=O)O)ccc3Cl)o2)c1C#N -8.6%
COCc1cc(C)nc(N/N=C/c2ccc(-c3ccc(C(=O)O)c(Cl)c3)o2)c1C#N -2.9%
O=C1CCc2cc(S(=O)(=O)NC(C(=O)N3CCN(c4ccccn4)CC3)c3ccccc3)ccc2N1 (stereo not given) -3.8%
CNCC/C=C1/c2ccccc2CSc2ccccc21 14.2%
COc1ccc(NC(=O)NCc2ccncc2)c(OC)c1 3.6%
CCNC(=O)Nc1ccc(OC)cc1OC -3.8%
CCOc1ccc(NC(=O)NCC2CCN(c3ccc(OC)cc3)C2)cc1 (stereo not given) 22.5%
COc1ccc(N2CCC(CNC(=O)Nc3ccc(Cl)cc3)C2)cc1 (stereo not given) 46.2%
CCSc1nnc(NC(=O)C(C)(C)C)s1 2%
CCO[C@@H]1OC(C(=O)NCc2ccccc2)=C[C@H](C2CC2)[C@H]1CCCO -7.4%
Cc1nc(N)[nH]c(=O)c1CCC(=O)OCC(C)C -23.1%
Nc1ccc2nc(-c3ccccc3)sc2c1 26.8%
Nc1c([N+](=O)[O-])c(=O)sc2ccccc12 -0.6%
Cc1c(C(=O)NCCc2ccc(S(N)(=O)=O)cc2)cccc1[N+](=O)[O-] -0.5%
CCCN1C/C(=C/c2cccc([N+](=O)[O-])c2)C(=O)/C(=C/c2cccc([N+](=O)[O-])c2)C1 -2.8%
N#CC1=C2SCN(Cc3ccco3)CN2C(=O)CC1c1ccccc1F (stereo not given) 15%
COc1ccc(N2CSC3=C(C#N)C(c4cccc(OC)c4OC)CC(=O)N3C2)cc1 (stereo not given) -24.3%
Cc1ccc(/C=C/C(=O)O)cc1S(=O)(=O)NCCCC(=O)O 0.6%
O=C(CCN1C(=O)C2C3C=CC(C3)C2C1=O)N1CCN(c2ccc([N+](=O)[O-])cc2)CC1 (stereo not given) 21.6%
CCC(=O)Nc1nc2nc(-c3ccccc3)cc(-c3ccccc3)n2n1 0.3%
Cc1ccc(O)c(NC(=S)NC(=O)/C=C/c2ccco2)c1 -3.9%
Cc1cc(=O)oc2cc(OCc3ccc(C(=O)N4CCN(c5ccccc5)CC4)cc3)ccc12 10.2%
CCC(C)NC(=O)CNC(=S)N(Cc1ccccc1F)C1CCCCC1 (stereo not given) 6.1%
COc1ccc(NC(=O)CSc2nnc(-c3cccnc3)n2Cc2ccco2)c(OC)c1 8%
c1ccc(OCCN2CCN(Cc3nc(-c4ccc5c(c4)OCO5)no3)CC2)cc1 -4.3%
CC(=O)Nc1ccc(NC(=O)CC2Nc3cccc4cccc(c34)NC2=O)cc1 (stereo not given) -5.1%
O=C(CC1Nc2cccc3cccc(c23)NC1=O)Nc1ccccc1 (stereo not given) 39%
Brc1ccc(/C=N/c2nc3ccccc3n2CCN2CCOCC2)cc1 9.4%
C=CCn1c(=NC(=O)c2ccc(S(=O)(=O)N3CCc4ccccc4C3)cc2)sc2cc(S(N)(=O)=O)ccc21 1.8%
C#CCn1c(=NC(=O)c2ccc(S(=O)(=O)N3CCCc4ccccc43)cc2)sc2cc(S(N)(=O)=O)ccc21 20.9%
N/C(=N\OC(=O)Oc1ccccc1)c1cccc([N+](=O)[O-])c1 -8.6%
CCOC(=O)c1cc(NC(=O)Nc2ccccc2OC)c(C)nc1C 6%
CCCCCn1c(N)c(-c2nc3ccccc3o2)c2c([N+](=O)[O-])nn(C)c(=O)c21 -0.9%
Cc1noc2ncnc(Oc3ccccc3Cl)c12 0%
COc1cccc(CN(C)C(=S)Nc2cccc(C)c2)c1 0.1%
Cc1ccccc1OCC(=O)N/N=C/c1cc2ccccc2nc1Cl 9.1%
O=C(COc1cccc(Cl)c1)N/N=C\c1cc2ccccc2nc1Cl -3.2%
O=C(CN1CCCCC1)N/N=C/c1cc2ccccc2nc1Cl -10.7%
O=C(CN1CCOCC1)N/N=C/c1cc2ccccc2nc1Cl 15.9%
Cc1ccc(NCC(=O)N/N=C\c2cccc(O)c2)cc1 18.7%
Cc1ccc(NCC(=O)N/N=C\c2ccc([N+](=O)[O-])o2)cc1 -1.6%
O=C(CSc1nc2ccccc2c(=O)n1-c1ccccc1)N1CCc2ccccc2C1 8%
COc1ccc(NC(=O)c2ccc(-n3cccn3)nc2)cc1 0.8%
CC(=O)Nc1ccc(C(=O)n2nc(C)cc2C)cc1 -3.3%
C=CCn1c(SCC)nc2sc3c(c2c1=O)CCc1ccccc1-3 5.8%
CCN1CCCn2c1nc1c2c(=O)n(C)c(=O)n1C -4.6%
Cc1cccc(C)c1OCC(=O)N/N=C/c1cc2c(cc1[N+](=O)[O-])OCO2 -72.5%

inhibition, active:
COCc1cc(C)nc(N/N=C/c2ccc(-c3ccc(Cl)cc3[N+](=O)[O-])o2)c1C#N 55.9%
COc1ccc(N2CCC(CNC(=O)Nc3ccc(C)c(C)c3)C2)cc1 (stereo not given) 52.6%
COc1ccc(N2CCC(CNC(=O)Nc3ccc(OC)cc3OC)C2)cc1 (stereo not given) 55.7%
Nc1ccc2c(c1)sc1ccccc12 55.2%
N#CC1=C2SCN(Cc3ccco3)CN2C(=O)CC1c1cccc2ccccc12 (stereo not given) 68.8%
COc1ccc2ccccc2c1C1CC(=O)N2CN(Cc3ccco3)CSC2=C1C#N (stereo not given) 62.9%
O=C(CC1Nc2cccc3cccc(c23)NC1=O)Nc1ccc(F)cc1 (stereo not given) 54%
C=CCn1c(=NC(=O)c2ccc(S(=O)(=O)N3CCCc4ccccc43)cc2)sc2cc(S(N)(=O)=O)ccc21 59.2%
Cc1ccc(NCC(=O)N/N=C/c2cc3ccccc3nc2Cl)cc1 57.6%
O=C(CNc1ccc2ccccc2c1)N/N=C/c1cc2ccccc2nc1Cl 67.5%
Cc1ccc(NCC(=O)N/N=C/c2cc(O)ccc2[N+](=O)[O-])cc1 57.6%
